# Measured values taken from PubChem BioAssay (NCATS).
# Unmarked numbers belong to inactive results. Records with an inconclusive call do not appear. Calls of active or inactive are those of the source. Unless noted, the call rests on the fitted dose curve; in most records, active means well fitted curve in either direction with a large enough effect (not every such curve was filed as active); inconclusive means small, poorly fitted or top-dose-only effect, or another doubt; inactive means flat fitted curve, though single readings scatter.
# Legend:
# [1] = tested on: HIV-1 nucleocapsid protein NCp7 (binding to TG oligonucleotide); assay: HIV Nucleocapsid (AID 346; call rule not given here;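 further: potency means the concentration at half of the fitted maximal effect; potency is for inhibitors that block NC binding and lower polarization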); conditions: HIV-1 NC / fluorescein-TGTGTGTG probe, fluorescence polarization
# How it was run: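 HIV-1 NC (100 nM) binding to fluorescein-labelled ssDNA TG4xF (10 nM) in Hepes pH 7.5, 250mM NaCl, 1uM ZnCl2, TCEP and 2-mercaptoethanol; compounds pin-transferred, 1 hr room temperature, fluorescence polarization read on CCD imager.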
# [2] = biological target: Lysosomal acid glucosylceramidase (Homo sapiens) (UniProt P04062); assay: Glucocerebrosidase-p2 (AID 348; in the data active means potency below about 10 µM; further: potency means the concentration at half of the fitted maximal effect); conditions: purified GBA, blue fluorogenic substrate, 40 min
# Sequence of Lysosomal acid glucosylceramidase (Homo sapiens) (P04062 whole entry, looked up): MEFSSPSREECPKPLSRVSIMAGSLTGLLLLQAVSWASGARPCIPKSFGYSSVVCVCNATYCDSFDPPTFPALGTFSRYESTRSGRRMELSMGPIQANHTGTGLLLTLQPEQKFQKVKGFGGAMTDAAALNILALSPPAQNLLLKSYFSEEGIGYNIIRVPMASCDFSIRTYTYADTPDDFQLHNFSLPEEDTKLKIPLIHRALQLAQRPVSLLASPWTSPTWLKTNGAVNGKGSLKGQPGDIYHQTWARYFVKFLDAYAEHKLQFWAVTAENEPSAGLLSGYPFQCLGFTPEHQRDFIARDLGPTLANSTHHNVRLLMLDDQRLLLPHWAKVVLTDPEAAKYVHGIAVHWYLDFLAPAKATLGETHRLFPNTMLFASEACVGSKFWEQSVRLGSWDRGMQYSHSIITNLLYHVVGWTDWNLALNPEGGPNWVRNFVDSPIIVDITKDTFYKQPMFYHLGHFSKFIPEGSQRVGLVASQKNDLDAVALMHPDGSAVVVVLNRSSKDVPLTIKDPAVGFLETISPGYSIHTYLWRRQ
# How it was run: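 Normal human glucocerebrosidase (0.2 nM) with blue fluorogenic substrate (80 uM final) in citrate/phosphate pH 5.9 with 10mM sodium taurocholate, 0.01% tween-20; 40 min RT, NaOH/glycine stop; fluorescence Ex 365/Em 440; AC50 from a titration from 0.6 nM upwards.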
# [3] = AP1 Signaling Pathway (AID 357); conditions: ME-180 AP-1-bla reporter, EGF-induced, beta-lactamase ratio, 5 h; at 7.69 µM (top of the series) unless noted; further: on the % scale 0 is the no-effect control and ±100 the full control effect
# How it was run: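 ME-180 cells with beta-lactamase reporter under AP-1 response element, stimulated with EC50 EGF; compounds tested in titration series, 5 h at 37 °C. CCF4 substrate added 2.5 h at room temperature; 460/530 nm emission ratio gave %activity and AC50.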
# [4] = biological target: Cytochrome P450 1A2 (Homo sapiens) (UniProt P05177); assay: p450-cyp1a2 (AID 410; calls by dose curve; further: potency means the concentration at half of the fitted maximal effect;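 on activity change, negative = inhibition: -100% = full effect of reference inhibitor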); conditions: recombinant CYP1A2, luciferin-ME demethylation, luminescence; series mostly up to 11.4 µM
# Sequence of Cytochrome P450 1A2 (Homo sapiens) (P05177 whole entry, looked up): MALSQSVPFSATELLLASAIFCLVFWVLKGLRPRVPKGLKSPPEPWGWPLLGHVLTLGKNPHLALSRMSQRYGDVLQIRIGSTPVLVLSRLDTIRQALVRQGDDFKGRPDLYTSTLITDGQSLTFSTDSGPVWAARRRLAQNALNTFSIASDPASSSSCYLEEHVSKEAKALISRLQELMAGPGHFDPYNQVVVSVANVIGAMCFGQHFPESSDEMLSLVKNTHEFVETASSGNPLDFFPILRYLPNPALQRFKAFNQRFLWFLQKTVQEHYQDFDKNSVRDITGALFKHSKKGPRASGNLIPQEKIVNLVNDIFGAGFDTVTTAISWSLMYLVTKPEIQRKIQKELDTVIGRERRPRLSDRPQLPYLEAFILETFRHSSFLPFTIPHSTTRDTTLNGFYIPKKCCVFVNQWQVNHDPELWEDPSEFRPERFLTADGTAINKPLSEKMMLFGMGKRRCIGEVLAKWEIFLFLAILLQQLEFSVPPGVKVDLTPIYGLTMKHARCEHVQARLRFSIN
# How it was run: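 Read-out is luminescence from luciferin produced by CYP1A2 demethylation of Luciferin-ME (100uM, at Km). Detection reagent stopped the 60 min NADPH-dependent reaction; signals were normalized to 57 uM furafylline.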
# [5] = NFAT Signaling Pathway (AID 444); conditions: Jurkat NFAT-bla M1, carbachol, beta-lactamase ratio, 5 h; at 7.69 µM (top of the series) unless noted;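 further: carbachol stimulus at about its EC50 of 1 µM final; on the % scale 0 is the no-effect control and ±100 the full control effect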
# How it was run: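 Jurkat cells carrying an NFAT-driven β-lactamase reporter and co-transfected muscarinic M1 receptor were treated with compound plus carbachol (1 uM final, an EC50 level) for 5 h at 37 °C. CCF4 loading followed for 1 h at RT; 460/530 nm ratio gave %activity.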
# [6] = Stat Signaling Pathway (AID 446); conditions: ME-180 (cervical carcinoma) SIE beta-lactamase reporter, IL-6 stimulated, 5 h; at 7.69 µM (top of the series) unless noted;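 further: ME-180 cervical cancer cells given 40 pM IL-6 alongside compound; SIE-controlled beta-lactamase reporter measured as 460/530 nm FRET emission ratio; on the % scale 0 is the no-effect control and ±100 the full control effect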
# How it was run: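 Normalization used AC90 stimulation (300 pM IL-6) and AC90 inhibition (125 nM pan-JAK inhibitor at 40 pM IL-6). The underlying signal is SIE-driven beta-lactamase in ME-180 cells after 5 h IL-6 exposure with compound.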
# [7] = biological target: Glucocorticoid receptor (Homo sapiens) (UniProt P04150); assay: GR-GFP Redistribution (AID 450;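 active means compounds whose dose series gives a full or clear partial fitted curve of increased nuclear translocation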; further: potency means the concentration at half of the fitted maximal effect); conditions: U2OS GR-GFP nuclear translocation, laser cytometry, 2 h
# Sequence of Glucocorticoid receptor (Homo sapiens) (P04150 whole entry, looked up, the tested form may be a part): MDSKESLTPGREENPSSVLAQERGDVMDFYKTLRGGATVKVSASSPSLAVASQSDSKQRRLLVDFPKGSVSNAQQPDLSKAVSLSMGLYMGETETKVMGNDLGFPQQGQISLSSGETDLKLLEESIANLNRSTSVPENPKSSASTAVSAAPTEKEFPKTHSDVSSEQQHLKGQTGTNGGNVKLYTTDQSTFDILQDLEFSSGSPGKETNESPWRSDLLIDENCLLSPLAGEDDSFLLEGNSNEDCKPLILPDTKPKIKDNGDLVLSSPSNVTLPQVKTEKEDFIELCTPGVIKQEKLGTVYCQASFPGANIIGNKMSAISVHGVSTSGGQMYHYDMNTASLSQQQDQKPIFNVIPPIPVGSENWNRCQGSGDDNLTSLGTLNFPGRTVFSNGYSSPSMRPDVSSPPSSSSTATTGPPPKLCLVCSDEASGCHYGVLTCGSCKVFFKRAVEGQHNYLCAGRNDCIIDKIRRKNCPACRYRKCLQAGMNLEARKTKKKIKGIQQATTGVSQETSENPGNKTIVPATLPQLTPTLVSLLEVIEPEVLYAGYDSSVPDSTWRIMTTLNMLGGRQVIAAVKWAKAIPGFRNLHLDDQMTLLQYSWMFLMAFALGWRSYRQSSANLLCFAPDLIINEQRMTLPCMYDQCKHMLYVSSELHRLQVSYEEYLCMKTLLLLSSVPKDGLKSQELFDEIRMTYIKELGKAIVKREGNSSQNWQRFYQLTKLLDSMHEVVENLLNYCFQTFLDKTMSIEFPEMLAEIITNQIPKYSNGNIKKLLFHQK
# [8] = biological target: Glucocorticoid receptor (Homo sapiens) (UniProt P04150); assay: GR-EFC Redistribution (AID 451; calls by dose curve; further: potency means the concentration at half of the fitted maximal effect); conditions: CHO-K1 GR-EFC translocation, beta-gal luminescence, 2 h
# How it was run: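 CHO-K1 cells stably expressing nuclear-localized β-gal enzyme acceptor and GR fused C-terminally to the enzyme donor fragment; ligand-driven nuclear translocation restores β-gal by complementation. Compounds titrated up to 46 uM final, 2 h at 37 °C; luminescence read.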
# [9] = biological target: Mitogen-activated protein kinase 10 (Mus musculus) (UniProt Q61831); assay: JNK3 AlphaScreen Assay (AID 530); conditions: JNK3 lysate, c-Jun phosphorylation; series mostly up to 57.1 µM;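 further: kinase came from lysate of stimulated human HepG2 cells; signal reports phosphorylation of biotinylated GST-cJun 1-79 at Ser73 with 10 µM ATP; on the % scale 0 is the no-effect control and ±100 the full control effect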
# How it was run: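 Biotinylated GST-cJun(1-79) served as substrate for JNK3 in HepG2 lysates stimulated with IL-1beta and TNF-alpha. ATP was 10 uM final, pH 7.6. Ser73 phosphorylation was quantified by AlphaScreen (680 nm excitation).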
# [10] = biological target: 3',5'-cyclic-AMP phosphodiesterase 4B (Homo sapiens) (UniProt Q07343); assay: qHTS Assay for Inhibitors of PDE-IV (AID 607; active means well fitted activation curve with a large enough effect in the main read-out, with a control signal flat, not every such curve was filed as active; further: % of control where 0% means no effect); conditions: HEK293 ACTOne CNG channel cells, membrane potential fluorescence; series mostly up to 22.9 µM
# Sequence of 3',5'-cyclic-AMP phosphodiesterase 4B (Homo sapiens) (Q07343 whole entry, looked up): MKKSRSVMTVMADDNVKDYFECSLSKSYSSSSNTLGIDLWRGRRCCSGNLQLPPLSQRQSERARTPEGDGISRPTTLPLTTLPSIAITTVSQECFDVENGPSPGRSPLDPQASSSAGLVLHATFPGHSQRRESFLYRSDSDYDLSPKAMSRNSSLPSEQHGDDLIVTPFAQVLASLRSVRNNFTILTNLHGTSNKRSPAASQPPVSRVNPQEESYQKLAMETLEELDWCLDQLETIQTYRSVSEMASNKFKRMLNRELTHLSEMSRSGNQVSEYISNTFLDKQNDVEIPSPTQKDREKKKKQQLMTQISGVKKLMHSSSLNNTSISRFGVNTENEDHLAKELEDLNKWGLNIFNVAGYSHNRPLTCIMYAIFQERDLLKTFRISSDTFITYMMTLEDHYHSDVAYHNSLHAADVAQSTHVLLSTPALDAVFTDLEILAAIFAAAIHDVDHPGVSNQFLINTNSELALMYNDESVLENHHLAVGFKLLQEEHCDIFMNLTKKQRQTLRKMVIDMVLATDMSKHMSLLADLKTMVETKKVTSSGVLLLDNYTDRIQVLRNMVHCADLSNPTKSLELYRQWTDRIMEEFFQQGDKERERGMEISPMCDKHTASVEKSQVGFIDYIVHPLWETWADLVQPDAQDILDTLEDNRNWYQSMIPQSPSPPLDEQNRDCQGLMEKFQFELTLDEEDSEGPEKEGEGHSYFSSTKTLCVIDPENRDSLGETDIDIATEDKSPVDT
# How it was run: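 HEK293 ACTOne cells with CNG channel (1000/well), endogenous PDE4; membrane potential dye, compounds up to 22.9 uM final. Fluorescence Ex 535/Em 590; RO 20-1724 (100 uM final) as reference.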
# [11] = biological target: Cytochrome P450 3A4 (Homo sapiens) (UniProt P08684); assay: qHTS Assay for Activators of Cytochrome P450 3A4 (AID 885; active means well fitted activation curve with a large enough effect; further: nearly all actives have a fitted effect of over 65% in size); conditions: recombinant CYP3A4, Luciferin-PPXE luminescence, 60 min; series mostly up to 57.1 µM
# Sequence of Cytochrome P450 3A4 (Homo sapiens) (P08684 whole entry, looked up): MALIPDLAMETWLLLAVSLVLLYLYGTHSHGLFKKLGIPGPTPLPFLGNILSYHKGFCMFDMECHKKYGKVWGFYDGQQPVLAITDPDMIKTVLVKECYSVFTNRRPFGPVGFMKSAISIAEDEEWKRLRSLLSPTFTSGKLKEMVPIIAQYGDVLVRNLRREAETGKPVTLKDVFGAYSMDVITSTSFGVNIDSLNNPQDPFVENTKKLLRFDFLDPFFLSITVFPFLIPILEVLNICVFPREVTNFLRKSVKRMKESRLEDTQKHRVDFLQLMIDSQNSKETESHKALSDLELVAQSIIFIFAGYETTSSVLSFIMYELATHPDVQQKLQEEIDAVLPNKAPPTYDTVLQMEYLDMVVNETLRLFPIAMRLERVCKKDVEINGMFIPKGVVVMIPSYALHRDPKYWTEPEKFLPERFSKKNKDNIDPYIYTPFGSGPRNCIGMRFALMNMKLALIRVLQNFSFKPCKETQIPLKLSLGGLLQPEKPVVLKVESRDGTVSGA
# How it was run: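 Human CYP3A4 dealkylates Luciferin-PPXE to luciferin, which luciferase detection converts to light. Substrate was at its KM (25uM), buffer 200mM KPO4, reaction 60 min at RT.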
structure (smiles),measurement,setting,value
COc1cccc(Cn2c(=O)c(C)nc3cnc(N4CCOCC4)nc32)c1,Potency,[1],> 20 µM
O=C(c1ccncc1)N1CCC2(CCN(Cc3ccccc3)CC2)CC1,Potency,[1],> 20 µM
CCC1(CCSC(=N)N)C(=O)NC(=O)NC1=O,Potency,[2],> 11.4 µM
same,"activity change, negative = inhibition",[3],6.2%
same,"activity change, negative = inhibition",[4],-10.9% [at 2.29 µM]
same,"activity change, negative = inhibition",[5],1.26%
same,"activity, negative = inhibition",[6],-4.63%
same,Potency,[7],> 46 µM
same,Potency,[8],> 9.22 µM
same,"activity change, negative = inhibition",[9],3.03% [at 11.4 µM]
same,outcome,[10],inactive
FC(F)(F)c1ccccc1-c1cncnc1NCCN1CCOCC1,Potency,[1],> 20 µM
c1ccc(C[N+]23CN4CN(CN(C4)C2)C3)cc1,Potency,[2],> 11.4 µM
same,"activity change, negative = inhibition",[3],0.854%
same,"activity change, negative = inhibition",[4],-10.1% [at 2.29 µM]
same,"activity change, negative = inhibition",[5],6.01%
same,"activity, negative = inhibition",[6],6.74%
same,Potency,[7],> 46 µM
same,Potency,[8],> 9.22 µM
same,"activity change, negative = inhibition",[9],-2.9% [at 11.4 µM]
same,outcome,[10],inactive
CS(=O)(=O)Nc1cccc(-c2cncnc2NCc2cccs2)c1,Potency,[1],> 20 µM
COCCNc1cc(-c2ccccc2CN(C)C)ncn1,Potency,[1],> 20 µM
O=C1N[C@@]2(CN3CCC2CC3)C(=O)N1CN(Cc1ccccc1)c1ccccc1,Potency,[2],> 11.4 µM
same,"activity change, negative = inhibition",[3],-6.81%
same,Potency,[4],398 nM (active)
same,"activity change, negative = inhibition",[5],6.45%
same,"activity, negative = inhibition",[6],-6.68%
same,Potency,[7],> 46 µM
same,Potency,[8],> 9.22 µM
same,"activity change, negative = inhibition",[9],4.81% [at 11.4 µM]
same,outcome,[10],inactive
C[C@]1(O)CC[C@H]2[C@@H]3[C@@H](O)CC4=CC(=O)CC[C@@]4(C)[C@H]3CC[C@]21C,Potency,[2],> 11.4 µM
same,"activity change, negative = inhibition",[3],1.55%
same,"activity change, negative = inhibition",[4],1.4% [at 2.29 µM]
same,"activity change, negative = inhibition",[5],6.38%
same,"activity, negative = inhibition",[6],-1.92%
same,Potency,[7],> 46 µM
same,Potency,[8],> 9.22 µM
same,"activity change, negative = inhibition",[9],-3.1% [at 11.4 µM]
same,outcome,[10],inactive
COc1cccc(Nc2ncc3nc(CCc4ccccc4)c(=O)n(C4CC4)c3n2)c1,Potency,[1],> 4 µM
N#Cc1cccc(NC(=O)N2CCCC3(CCN(C(=O)Oc4ccccc4)CC3)C2)c1,Potency,[1],> 20 µM
same,Potency,[2],> 11.4 µM
same,"activity change, negative = inhibition",[3],-22.4%
same,"activity, negative = inhibition",[6],-12.1%
same,Potency,[8],> 46 µM
same,Potency,[9],inactive
same,outcome,[10],inactive
same,Potency,[11],inactive
N[C@H](Cc1c[nH]c2ccccc12)P(=O)(O)O,Potency,[2],> 11.4 µM
same,"activity change, negative = inhibition",[3],-3.26%
same,Potency,[4],inactive
same,"activity change, negative = inhibition",[5],-3.98%
same,"activity, negative = inhibition",[6],-3.09%
same,Potency,[7],> 46 µM
same,Potency,[8],> 9.22 µM
same,"activity change, negative = inhibition",[9],4.66% [at 11.4 µM]
same,outcome,[10],inactive
